# This is a sample that favours compounds with a hit; in the whole collection about 1.6% have one here.
# KCNQ2 enhance: potentiators of rat KCNQ2 potassium channel; Potassium voltage-gated channel subfamily KQT member 2 (Rattus norvegicus), O88943; CHO-K1 KCNQ2, FluxOR thallium flux fluorescence; hits give high values; B-score at 10 µM; hit rate 0.54% among 310,000; AID 2239, 2010;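 active = fluorescence ratio B-score at least 3 SD of library B-scores, with initial fluorescence B-score within 3 of them, cut at about 5.3 in these data; same plate scores as AID 2156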;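 also: B-score of peak minus minimum over baseline fluorescence ratio after K+ and Tl+ stimulus; positive B-score means potentiation of KCNQ2 with more thallium influx and brighter signal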
# KCNQ2 block: rat KCNQ2 potassium channel inhibitors, primary screen, cell-based, CHO-K1, FluxOR thallium flux, B-score; Potassium voltage-gated channel subfamily KQT member 2 (Rattus norvegicus), O88943; 20 min; hits give low values; B-score at 10 µM; hit rate 1.1% among 310,000; AID 2156, 2009;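 active = fluorescence ratio B-score at most minus 3 library SDs, with starting brightness B-score within 2 library SDs, cut at about -5.5 in these data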
# * marks the source's active call; other numbers are inactive results; i = inactive; nt = no result given.
SMILES,KCNQ2 enhance,KCNQ2 block
Cc1cc(C)cc(N(C(C)C(=O)NCCC2=CCCCC2)S(C)(=O)=O)c1 (stereo not drawn),nt,i
CS(=O)(=O)N(CC(=O)N1CCN(C(c2ccccc2)c2ccccc2)CC1)C1CCCCC1,2.1,i
O=C(CSc1nnc(-c2ccncc2)n1Cc1ccco1)OC1CCCCC1,nt,i
Cc1ccc(S(=O)(=O)N2CCC(=O)N(C(COCc3ccc(C(F)(F)F)cc3)Cc3ccccc3)CC2)cc1 (stereo not drawn),-6.1,-6.1*
COc1ccc(NC(=O)N(Cc2cccnc2)Cc2ccccc2Cl)c(OC)c1,-5.8,-5.8*
Cc1ccc2ncc(S(=O)(=O)c3ccccc3)c(N3CCCCC3C)c2c1 (stereo not drawn),-6.1,-6.1*
CCCN(CCC)C(=O)Cn1c(=O)c2sccc2n2c(=S)sc(-c3ccccc3)c12,nt,i
CCc1ccc(NC(=O)C2C3/C=C\CCCCC32)cc1 (stereo not drawn),5.8*,i
N/C(=N\OC(=O)c1cc(-c2ccccc2)nc2ccccc12)c1cccnc1,nt,i
COC(=O)c1cccc(NC(=O)c2cc3sccc3n2C)c1,nt,i
COc1ccccc1N1CCN(C(=O)C(Sc2ccccc2)c2ccccc2)CC1 (stereo not drawn),-5.7,-5.7*
Clc1ccc(-c2nnc(-c3ccccc3)c(-c3c[nH]c4ccccc34)n2)cc1,1.1,i
O=C(COC(=O)CC(c1ccccc1)c1ccccc1)Nc1ccc(F)c(F)c1,-8.1,-8.1*
O=C(COc1ccc(Br)cc1)Nc1ccc(CN2CCOCC2)cc1,1,i
Clc1cccc(Cl)c1C[n+]1ccc2ccccc2c1,2,i
c1ccc(-n2cnnc2SCc2cn3ccsc3n2)cc1,nt,i
C[C@@H](CN1C2=NC[C@H](Cc3ccccc3)N2C[C@H]1Cc1ccc(O)cc1)NC(=O)CCC1CCCCC1,nt,i
Clc1ccc(/C=C/c2nc3ccccc3[nH]2)cc1,nt,i
COc1ccccc1NC(=O)c1ccc2nc(-c3ccccc3)c(-c3ccccc3)nc2c1,-7.1,-7.1*
COc1ccc(C(CNC(=O)CSc2ccc(Br)cc2)N2CCOCC2)cc1 (stereo not drawn),1.4,i
CCOC(=O)C(C)Sc1ncc(OC)c(Sc2ccc(Cl)cc2)n1 (stereo not drawn),-8,-8*
CC(C)C[C@H](NC(=O)OC(C)(C)C)c1nnc(SCc2cccc(F)c2)o1,-7.5,-7.5*
COc1ccc(CN(C)CC(O)COc2ccc(C(=O)c3ccccc3)cc2)c(OC)c1OC (stereo not drawn),nt,i
CCOC(=O)NNC(=O)c1[nH]c2ccc(Br)cc2c1-c1ccccc1,-6.8,-6.8*
COCCN1C(=O)/C(=C/c2ccc(OCc3ccc(C(=O)O)cc3)c(OC)c2)SC1=Nc1ccccc1,-6.1,-6.1*
SMILES,KCNQ2 enhance,KCNQ2 block
NC(=S)N=Nc1c(O)n(CCCl)c2ccc(Br)cc12,nt,i
OC(CC#CCN1CCCC1)(c1ccccc1)c1ccccc1,nt,i
CCn1nc(C)c(C(=O)Nc2cc(Oc3cc(C)cc(C)c3)cc([N+](=O)[O-])c2)c1C,-5.6,-5.6*
Cc1ccc(NC(=O)CSCC(=O)N(C)CC(=O)Nc2cccc3ccccc23)cc1,nt,i
CC1=C(C(=O)Nc2ccccc2)C(c2ccco2)C(C#N)=C(SCc2ccccc2)N1 (stereo not drawn),-6.5,-6.5*
COc1cc(CN(C)C(C)C(=O)Nc2ccc([N+](=O)[O-])cc2Cl)ccc1OC(F)F (stereo not drawn),nt,i
COc1ccccc1C(=O)NNC(=S)NC(=O)c1cccs1,nt,i
CC(C)(C)Cc1nnc(NS(=O)(=O)c2ccc([N+](=O)[O-])cc2)s1,2.1,i
NC(=O)c1ccc(SCC(=O)OCC(=O)N2CCCC2=O)c([N+](=O)[O-])c1,0.56,i
O=C(O)C(Cc1c[nH]c2ccccc12)NS(=O)(=O)c1ccc(Cl)cc1 (stereo not drawn),-7.3,-7.3*
CN(CC(=O)Nc1ccccc1C(F)(F)F)C(=O)c1cccc(-n2cccc2)c1,0.9,i
COC(=O)c1ccc(NC(=O)CSC2=Nc3ccccc3C3CC=NN23)cc1 (stereo not drawn),nt,i
CCOc1ccc2nc(/N=C/c3c(C)[nH]n(-c4ccc(C)cc4)c3=O)sc2c1,17*,i
COc1ccc(C(CNC(=O)c2oc3ccc(C)cc3c2C)N2CCCCC2)cc1 (stereo not drawn),nt,i
COc1ccccc1OCCC(=O)OCC(=O)c1c(N)n(C)c(=O)n(C)c1=O,nt,i
COC(=O)CSc1nc(C2CC2)cc(C(F)(F)F)c1C#N,0.01,i
COc1ccc(C(=O)c2ccc([N+](=O)[O-])cc2)cc1S(=O)(=O)N1CCC(C(=O)O)CC1,nt,i
Cc1coc2c1C(=O)C(=O)c1c-2ccc2c1CCCC2(C)C,nt,i
Cc1ccc2nc(C)c3c(c2c1)OC(C(C)(Cl)Br)C3 (stereo not drawn),-5.7,-5.7*
CC(C)(C)NC(=O)C(=O)NNC(=O)COc1ccc(Br)cc1,6.2*,i
O=C(Nc1c[nH]c(=O)[nH]c1=O)c1ccccc1Cl,0.04,i
CCc1ccc(C(=O)CSc2n[nH]c(-c3ccncc3)n2)cc1,6.3*,i
CCOC(=O)C1=C(C)Nc2nc3ccccc3n2C1c1ccc(O)cc1 (stereo not drawn),1,i
Cc1ccc(SCCNC(=S)Nc2ccccc2)cc1,nt,i
CC(C)CCN(C(=S)Nc1cccc(C(F)(F)F)c1)C(C)c1ccccn1 (stereo not drawn),-6.1,-6.1*
SMILES,KCNQ2 enhance,KCNQ2 block
COc1cccc(OC)c1OC(=O)/C=C/c1ccc(C)o1,nt,i
O=C(NCc1ccccc1C(F)(F)F)C1CCC(=O)N(CCCc2ccccc2)C1 (stereo not drawn),nt,i
Cc1ccc(C(=O)Nc2ccccc2C(=O)N2CC3(C)CC2CC(C)(C)C3)cc1 (stereo not drawn),-6.1,-6.1*
COC(=O)c1sc2nc(N3CCCCC3)c3c(c2c1N)CCCC3,2,i
CC(Sc1nc2ccccc2n1C)C(=O)NC(c1ccccc1)c1ccccc1 (stereo not drawn),-6.1,-6.1*
COc1cc(/C=N/NC(=O)Cc2ccc(Br)cc2)cc(OC)c1O,2.1,i
COc1ccc(Nc2nc(N3CCN(S(C)(=O)=O)CC3)nc3ccccc23)c(OC)c1,nt,i
C[C@H](NC(=O)C1CC(=O)N(c2ccc3c(c2)OCO3)C1)C(=O)NC1CCCCC1 (stereo partly drawn),nt,i
COc1ccc(CN(CCC(c2ccc(F)cc2)C2CCOC(C)(C)C2)C(=O)c2ccco2)cc1 (stereo not drawn),-5.8,-5.8*
COC(=O)c1ccc(COc2ccccc2/C=C(\C#N)C(=O)Nc2ccc(C)cc2C)cc1,nt,i
O=C(CN1C(=O)C2CCCCC2C1=O)Nc1nc2ccc(F)cc2s1 (stereo not drawn),-6.2,-6.2*
COc1ccccc1C(=O)COC(=O)/C(=C/c1ccccc1)NC(C)=O,0.59,i
Oc1ccc2ccccc2c1CN1CCN(C/C=C/c2ccccc2)CC1,1.8,i
COc1ccc(N2CCN(S(=O)(=O)c3ccc(OC)c(C(=O)N4CCCC4)c3)CC2)cc1,2.2,i
CSc1ccc(S(=O)(=O)Nc2ccc(S(=O)(=O)Nc3ccc(C)cc3)cc2)cc1,nt,i
COc1cccc2sc(=NC(=O)CS(=O)(=O)c3ccc(Cl)cc3)n(C)c12,nt,i
CCOc1ccc(OCC(O)CN2CCc3ccccc3C2)cc1 (stereo not drawn),nt,i
CN(C)CCN1C(=O)c2oc3ccccc3c(=O)c2C1c1cccc(Br)c1 (stereo not drawn),nt,i
CCCn1c(=O)cc(N)n(-c2ccc(OC(F)(F)F)cc2)c1=O,0.31,i
CC(C)Cc1nc2c(nnn2Cc2ccccc2F)c(=O)[nH]1,nt,i
Clc1ccc(-c2nnc(-c3ccccc3)c(N3CCSCC3)n2)cc1,-6,-6*

# High-throughput results: PubChem, Johns Hopkins Ion Channel Center
